# High-throughput results (PubChem BioAssay)
# Only some compounds are listed: those with a hit (about 15% of all), similar ones and a draw of the others.
# VP16 counter: VP16 counterscreen qHTS for inhibitors of ROR gamma transcriptional activity; Drosophila S2 Gal4-VP16 UAS-luciferase, luminescence, 20 h; Potency, µM (top dose mostly 53.6 µM), most hits filed as inhibitors; 310,000 tested, 3.5% active;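 further: Gal4-VP16 expression switched on by copper sulfate through the metallothionein promoter; nearly all actives have a fitted effect of over 50% in size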
# 12-LOX inh: Primary qHTS assay for inhibitors of human arachidonate 12S-lipoxygenase (ALOX12): Round 2 | Polyunsaturated fatty acid lipoxygenase ALOX12 (Homo sapiens), P18054 | 580,000 tested, 1.1% active | purified 12hLO, xylenol orange hydroperoxide absorbance | Potency, µM (doses to about 108 µM), actives largely listed as inhibitors
#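 Purified human 12hLO (150 nM final) in 25 mM Hepes, 0.01% Triton X-100, pH 7.0 was preincubated 15 min at room temperature with compound. Then 40 uM arachidonic acid was added, 30 min. Hydroperoxide was read by Fe-XO absorbance ratio 573/405 nm.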
# DT40 TDP1 no CPT: qHTS for Inhibitors of human tyrosyl-DNA phosphodiesterase 1 (TDP1): qHTS in cells in absence of CPT | DT40 Tdp1-/- hTDP1 cells, no CPT, ATP luminescence, 48 h | Potency, µM (doses to about 46.2 µM), most hits filed as inhibitors | 420,000 tested, 15% active | AID 686978, 2013; further: nearly all actives have a fitted effect of over 55% in size
#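 Chicken DT40 Tdp1-/- cells complemented with human TDP1, screened without camptothecin (DMSO vehicle only), 400 cells/well. Compounds pin-transferred, cells incubated at 37 °C for at least 48 hr. Growth read as ATP-dependent luminescence (CellTiter-Glo, 30 min at RT).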
# RORg inh: qHTS for inhibitors of ROR gamma transcriptional activity | Potency, µM (titrated, usually from 53.6 µM), usual class: inhibitors | 310,000 tested, 5.4% active | Drosophila S2 Gal4-RORgamma UAS-luciferase reporter, 20 h | AID 2551, 2010; further: nearly all actives have a fitted effect of over 60% in size
# Target sequence (P51450 whole entry, looked up, the tested form may be a part): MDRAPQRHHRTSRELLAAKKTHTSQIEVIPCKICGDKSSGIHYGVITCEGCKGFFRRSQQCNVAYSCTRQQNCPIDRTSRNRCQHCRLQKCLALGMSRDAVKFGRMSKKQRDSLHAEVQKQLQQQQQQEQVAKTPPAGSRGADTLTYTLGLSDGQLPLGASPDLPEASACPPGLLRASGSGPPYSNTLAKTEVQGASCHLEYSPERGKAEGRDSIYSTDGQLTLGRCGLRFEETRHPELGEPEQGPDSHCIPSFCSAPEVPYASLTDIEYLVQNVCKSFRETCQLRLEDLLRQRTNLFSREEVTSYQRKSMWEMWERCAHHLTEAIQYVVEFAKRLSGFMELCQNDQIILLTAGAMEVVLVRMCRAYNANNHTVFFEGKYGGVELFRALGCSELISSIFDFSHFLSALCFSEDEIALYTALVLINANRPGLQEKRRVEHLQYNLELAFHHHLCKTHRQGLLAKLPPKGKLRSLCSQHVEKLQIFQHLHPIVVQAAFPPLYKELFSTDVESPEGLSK
#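 Luminescence from a UAS-regulated Photinus luciferase reporter in stably transfected Drosophila Schneider cells is measured; decreased signal marks ROR gamma inhibition. Fusion expression is induced by 700 uM copper sulfate for 20 hr.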
# ELG1 repair inh: qHTS screen for small molecules that inhibit ELG1-dependent DNA repair in human embryonic kidney (HEK293T) cells expressing luciferase-tagged ELG1; Potency, µM (doses to about 46.1 µM), usual class: inhibitors; 330,000 tested, 2.3% active; HEK293T ELG1-luciferase reporter, luminescence, 16 h; DNA damage induced by 5-fluorouridine; further: nearly all actives have a fitted effect of over 55% in size
#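 HEK293T cells expressing luciferase-tagged ELG1 (2,000/well) received 5-Fluorouridine plus compound or DMSO for 16 hr at 37 °C. Luciferase was read by ONE-Glo luminescence after 30 min at room temperature.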
# DT40 TDP1 CPT: qHTS for Inhibitors of human tyrosyl-DNA phosphodiesterase 1 (TDP1): qHTS in cells in presence of CPT; 420,000 tested, 12% active; Potency, µM (doses to about 46.2 µM), usual class: inhibitors; AID 686979, 2013; chicken DT40 Tdp1-/-;hTDP1 cells + 20 nM CPT, ATP luminescence, 48 h; further: nearly all actives have a fitted effect of over 55% in size
#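 Cell growth measured by CellTiter-Glo luminescence after a minimum 48 h, 37 C compound exposure with 20 nM CPT in Tdp1-knockout DT40 cells stably expressing hTDP1, seeded 400/well; qHTS titration format.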
# Hits are given with their value; i = inactive; ? = inconclusive; nt = no result given; ! = not confirmed by another sample; [ ] = remark or other dose. The call rests on the fitted dose curve; in most records, active means well fitted curve in the direction sought with a large enough effect; inconclusive means small, poorly fitted or top-dose-only effect, or another doubt; inactive means no such curve, though single readings can be large; an effect the other way counts as inactive or inconclusive.
SMILES,VP16 counter,12-LOX inh,DT40 TDP1 no CPT,RORg inh,ELG1 repair inh,DT40 TDP1 CPT
COc1ccc2c(c1)nc1n2[C@@H](CNCc2ccccc2)COC1,nt,i,nt,nt,nt,nt
O=C1NCc2ccccc2CC12CCN(Cc1ccccc1C(F)(F)F)C2 (configuration not stated),nt,i[6.33 µM],nt,nt,nt,nt
CSc1ccccc1-c1cnc(NC(C)=O)cn1,nt,i,i,nt,nt,2.59µM
CCN(C1CCOCC1)C1CN(C(=O)c2nccn2C)C1,nt,i,nt,nt,nt,nt
CCCCCCN1C=CC(=C/C=C(\C#N)C(=O)OCC)C=C1,i,i,16µM,i,i,?
COc1ccc(NC(=O)c2oc3ccc4c(c3c2C)C(=O)CC(C)(C)O4)cc1OC,nt,i,12µM,nt,nt,21µM
Clc1ccc(-c2nc3cnccn3c2NC2CCCC2)cc1,i,nt,26µM,i,i,?
C=C1[C@H](CO)[C@@H](O)C[C@@H]1n1cnc2c(=O)[nH]c(N)nc21,nt,nt,0.0053µM,nt,nt,0.0084µM
Cc1nccn1CCCC(=O)N1CCC2(CC1)CNC(C(=O)O)C2 (configuration not stated),nt,i,nt,nt,nt,nt
O=C(NCc1ccccc1Cl)C(=O)NCC(c1cccs1)S(=O)(=O)c1cccs1 (configuration not stated),nt,i,18µM,nt,nt,?
Cn1c(CN(CCN2CCCCC2)CC2CCCN(C3CCCC3)C2)nc2ccccc21 (configuration not stated),nt,i,nt,nt,nt,nt
Cc1c(O)ccc2c3c(c(=O)oc12)CCC(C)C3 (configuration not stated),?,i,12µM,i,i,23µM
CN(c1ccccc1)S(=O)(=O)c1cc(C(=O)OCC(=O)c2c(N)n(C)c(=O)n(C)c2=O)ccc1Cl,nt,i,?,nt,nt,26µM
COC(=O)[C@]12CCCCC=C1N(Cc1ccc(Cl)cc1Cl)C(=O)[C@H](CC(=O)NCc1ccccc1)C2,nt,i,?,nt,nt,?
O=C(Nc1nc2cc3c(cc2s1)OCO3)C1CC1,i,i,3.66µM,i,i,4.11µM
COc1ccc(OCCCn2cc(/C=C3/C(=N)N4C=C(C)SC4=NC3=O)c3ccccc32)cc1,1.58µM,i,7.31µM,0.794µM,?,?
COc1ccc(NC(=O)C2(C)Cc3c(-c4ccccc4)ccnc3O2)cn1 (configuration not stated),nt,i,6.5µM,nt,nt,5.8µM
COCCNC(=S)N/N=C(\C)c1cccc(C(F)(F)F)c1,5µM,?,21µM,2.5µM,i,?
Cc1ccccc1N1C(=O)c2cccc3c(N(C)CCO)ccc(c23)C1=O,i,?,i,11.2µM,?,?
Cc1nc2ccccc2c(=O)n1NC(=O)c1c(O)c2c(n(CC(C)C)c1=O)CCCC2,?,i,20.6µM,?,i,?
O=C(COC(=O)c1c2c(nc3ccccc13)/C(=C\c1ccco1)CC2)NC1CCCC1,nt,7.1µM,23µM,nt,nt,16µM
COC(=O)Cn1c(Nc2cccc(C)c2)nc2c1c(=O)n(C)c(=O)n2C,nt,i,nt,nt,nt,nt
O=C1Nc2ccc(S(=O)(=O)Nc3ccccc3O)c3cccc1c23,nt,?,i,nt,nt,i
Cc1nccc(C(=O)NCC(O)c2ccccc2C(F)(F)F)n1 (configuration not stated),nt,i,nt,nt,nt,nt
COc1cc(OC)cc(C(=O)NCCc2csc(-c3ccc(C(F)(F)F)cc3)n2)c1,nt,i,18.4µM,nt,nt,?
CCOc1cc(NC(=O)c2ccco2)c(OCC)cc1NC(=O)Cc1cccc(OC)c1,i,i,25.9µM,i,?,?
CCOc1ccccc1/C=N/Nc1cc(C)nc2ccc(C)cc12,?,i,i,i[1.91 µM],?,i
